From PubChem BioAssay (NCATS)
Records with an inconclusive call do not appear. Entries that show only a call come without a potency. A number with no mark means an inactive call. Activity calls are given as the source filed them. The call rests on the fitted dose curve.

Test: Primary qHTS for Huh7 cytotoxicity: counterscreen for inhibitors of MERS-S pseudotyped particle cell entry (AID 1479147)
Conditions: cell viability read-out; series mostly up to 57.1 µM
Potency means the concentration at half of the fitted maximal effect.

Row | Compound | Potency | activity change, negative = cytotoxicity
1 | C=C1CC[C@H](O)C/C1=C\C=C1/CCC[C@]2(C)[C@@H]([C@H](C)CCCC(C)C)CC[C@@H]12 | inactive | 
2 | Cc1cc(N)c2ccccc2[n+]1CCCCCCCCCC[n+]1c(C)cc(N)c2ccccc21 |  | 1.39% [at 11.4 µM]
3 | Nc1nc(-n2cc(C(=O)O)c(=O)c3cc(F)c(N4CC(O)C4)c(Cl)c32)c(F)cc1F | inactive | 
4 | C=C[C@]1(C)C[C@@H](OC(=O)CSCCN(CC)CC)[C@]2(C)[C@H](C)CC[C@]3(CCC(=O)[C@H]32)[C@@H](C)[C@@H]1O | inactive | 
5 | C[C@H]1C[C@H]2[C@H]3CCC4=CC(=O)C=C[C@]4(C)[C@@]3(F)[C@@H](O)C[C@]2(C)[C@@]1(OC(=O)c1ccccc1)C(=O)CO | inactive | 
6 | CC1(C)C(/C=C/C=C/C=C/C=C2/N(CCCCS(=O)(=O)O)c3ccc4ccccc4c3C2(C)C)=[N+](CCCCS(=O)(=O)[O-])c2ccc3ccccc3c21 | inactive | 
7 | CN1C(CC(=O)c2ccccc2)CCCC1CC(O)c1ccccc1 (stereo unspecified) | inactive | 
8 | C=C1/C(=C/C=C2\CCC[C@]3(C)[C@@H]([C@H](C)CCCC(O)(C(F)(F)F)C(F)(F)F)CC[C@@H]23)C[C@@H](O)C[C@@H]1O | inactive | 
9 | COC(=O)N[C@H](C(=O)N1CC2(CC2)C[C@H]1c1ncc(-c2ccc3c(c2)C(F)(F)c2cc(-c4ccc5nc([C@@H]6[C@H]7CC[C@H](C7)N6C(=O)[C@@H](NC(=O)OC)C(C)C)[nH]c5c4)ccc2-3)[nH]1)C(C)C | inactive | 
10 | CC1(COc2ccc(N3CCC(Oc4ccc(OC(F)(F)F)cc4)CC3)cc2)Cn2cc([N+](=O)[O-])nc2O1 (stereo unspecified) | inactive | 
11 | C=C(NC(=O)C(=C)NC(=O)c1csc(C2=N[C@H]3c4csc(n4)[C@H]4NC(=O)c5csc(n5)[C@H]([C@@](C)(O)[C@@H](C)O)NC(=O)[C@H]5CSC(=N5)C(=CC)NC(=O)[C@H]([C@@H](C)O)NC(=O)c5csc(n5)[C@]3(CC2)NC(=O)[C@H](C)NC(=O)C(=C)NC(=O)[C@H](C)NC(=O)[C@H](C(C)CC)N[C@@H]2C=Cc3c([C@H](C)O)cc(nc3[C@H]2O)C(=O)O[C@@H]4C)n1)C(N)=O (stereo partly specified) | 20 µM (active) | 
12 | CC(C)OC(=O)CCC/C=C\C[C@@H]1[C@@H](/C=C/[C@@H](O)COc2cccc(C(F)(F)F)c2)[C@H](O)C[C@@H]1O | inactive | 
13 | CC[C@@]1(O)C(=O)OCc2c1cc1n(c2=O)Cc2c-1nc1cc(F)c(C)c3c1c2[C@@H](N)CC3 | inactive | 
14 | COC[C@H]1C[C@@H](c2ncc(-c3ccc4c(c3)COc3cc5c(ccc6[nH]c([C@@H]7CC[C@H](C)N7C(=O)[C@@H](NC(=O)OC)C(C)C)nc65)cc3-4)[nH]2)N(C(=O)[C@H](NC(=O)OC)c2ccccc2)C1 | inactive | 
15 | C=C1CC[C@H](O)CC1=C/C=C1\CCC[C@]2(C)[C@@H]([C@H](C)CCCC(C)(C)O)CC[C@@H]12 | inactive | 
16 | CN(C)CC/C=C1\c2ccccc2CSc2ccccc21 | inactive | 
